From the supplement of paper PMC4466140

B1: unnamed (peptide)
chain: PSTMDFPKLPSFQNS

biological target: AgAbp1; assay: SPOT peptide array binding signal intensity (averaged, normalized) (arbitrary units (background-subtracted, floor 0; scale differs between SH3 domains)); higher = stronger binding of the SH3 domain to the peptide
Summary of the method: (§1)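 E. coli BL21(DE3) was used to express GST-fused SH3 domains from four yeast species, which were then purified on glutathione Sepharose. These were incubated at 10 μg/ml in TBS-based blocking buffer overnight at 4°C on cellulose membranes carrying synthetic 15-mer peptides, in which cysteines were replaced by serines. Binding signal is the replicate average of normalized, background-subtracted spot intensity, in arbitrary units that differ between domains.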

Binder | SPOT peptide array binding signal intensity
B1 | 3

biological target: AgBbc1; assay: as above
Summary of the method: as §1

Binder | SPOT peptide array binding signal intensity
B1 | 10.5

biological target: AgBem1-D1; assay: as above
Summary of the method: as §1

Binder | SPOT peptide array binding signal intensity
B1 | 88.5

biological target: AgBzz1-D1; assay: as above
Summary of the method: as §1

Binder | SPOT peptide array binding signal intensity
B1 | 13

biological target: AgBzz1-D2; assay: as above
Summary of the method: as §1

Binder | SPOT peptide array binding signal intensity
B1 | ≤ 0

biological target: AgCyk3; assay: as above
Summary of the method: as §1

Binder | SPOT peptide array binding signal intensity
B1 | ≤ 0

biological target: AgFus1; assay: as above
Summary of the method: as §1

Binder | SPOT peptide array binding signal intensity
B1 | 347

biological target: AgHof1; assay: as above
Summary of the method: as §1

Binder | SPOT peptide array binding signal intensity
B1 | 63.2

biological target: AgHse1; assay: as above
Summary of the method: as §1

Binder | SPOT peptide array binding signal intensity
B1 | 198

biological target: AgLsb1; assay: as above
Summary of the method: as §1

Binder | SPOT peptide array binding signal intensity
B1 | 0.5

biological target: AgLsb4; assay: as above
Summary of the method: as §1

Binder | SPOT peptide array binding signal intensity
B1 | 6

biological target: AgMyo5; assay: as above
Summary of the method: as §1

Binder | SPOT peptide array binding signal intensity
B1 | 13.5

biological target: AgNbp2; assay: as above
Summary of the method: as §1

Binder | SPOT peptide array binding signal intensity
B1 | 179

biological target: AgRvs167; assay: as above
Summary of the method: as §1

Binder | SPOT peptide array binding signal intensity
B1 | 3.5

biological target: AgSho1; assay: as above
Summary of the method: as §1

Binder | SPOT peptide array binding signal intensity
B1 | 376

biological target: AgSla1-D1-D2; assay: as above
Summary of the method: as §1

Binder | SPOT peptide array binding signal intensity
B1 | ≤ 0

biological target: AgSla1-D3; assay: as above
Summary of the method: as §1

Binder | SPOT peptide array binding signal intensity
B1 | 0.5

biological target: CaAbp1-D1; assay: as above
Summary of the method: as §1

Binder | SPOT peptide array binding signal intensity
B1 | 0.5

biological target: CaAbp1-D2; assay: as above
Summary of the method: as §1

Binder | SPOT peptide array binding signal intensity
B1 | 43.5

biological target: CaBbc1; assay: as above
Summary of the method: as §1

Binder | SPOT peptide array binding signal intensity
B1 | 34.5

biological target: CaBem1-D1; assay: as above
Summary of the method: as §1

Binder | SPOT peptide array binding signal intensity
B1 | 54

biological target: CaBzz1-D1; assay: as above
Summary of the method: as §1

Binder | SPOT peptide array binding signal intensity
B1 | 85

biological target: CaBzz1-D2; assay: as above
Summary of the method: as §1

Binder | SPOT peptide array binding signal intensity
B1 | 57.5

biological target: CaCyk3; assay: as above
Summary of the method: as §1

Binder | SPOT peptide array binding signal intensity
B1 | 8

biological target: CaFus1; assay: as above
Summary of the method: as §1

Binder | SPOT peptide array binding signal intensity
B1 | 1020

biological target: CaHof1; assay: as above
Summary of the method: as §1

Binder | SPOT peptide array binding signal intensity
B1 | 1

biological target: CaHse1; assay: as above
Summary of the method: as §1

Binder | SPOT peptide array binding signal intensity
B1 | 156

biological target: CaLsb1; assay: as above
Summary of the method: as §1

Binder | SPOT peptide array binding signal intensity
B1 | 0.5

biological target: CaLsb4; assay: as above
Summary of the method: as §1

Binder | SPOT peptide array binding signal intensity
B1 | 390

biological target: CaMyo5; assay: as above
Summary of the method: as §1

Binder | SPOT peptide array binding signal intensity
B1 | 95.5

biological target: CaNbp2; assay: as above
Summary of the method: as §1

Binder | SPOT peptide array binding signal intensity
B1 | 340

biological target: CaRvs167; assay: as above
Summary of the method: as §1

Binder | SPOT peptide array binding signal intensity
B1 | 33.3

biological target: CaRvs167-3; assay: as above
Summary of the method: as §1

Binder | SPOT peptide array binding signal intensity
B1 | 6.5

biological target: CaSho1; assay: as above
Summary of the method: as §1

Binder | SPOT peptide array binding signal intensity
B1 | 1290

biological target: CaSla1-D1-D2; assay: as above
Summary of the method: as §1

Binder | SPOT peptide array binding signal intensity
B1 | 136

biological target: CaSla1-D3; assay: as above
Summary of the method: as §1

Binder | SPOT peptide array binding signal intensity
B1 | 157

biological target: ScAbp1; assay: as above
Summary of the method: as §1

Binder | SPOT peptide array binding signal intensity
B1 | 3

biological target: ScBbc1; assay: as above
Summary of the method: as §1

Binder | SPOT peptide array binding signal intensity
B1 | ≤ 0

biological target: ScBem1-D1; assay: as above
Summary of the method: as §1

Binder | SPOT peptide array binding signal intensity
B1 | ≤ 0

biological target: ScBzz1-D1; assay: as above
Summary of the method: as §1

Binder | SPOT peptide array binding signal intensity
B1 | 2

biological target: ScBzz1-D2; assay: as above
Summary of the method: as §1

Binder | SPOT peptide array binding signal intensity
B1 | 10.5

biological target: ScCyk3; assay: as above
Summary of the method: as §1

Binder | SPOT peptide array binding signal intensity
B1 | 5

biological target: ScFus1; assay: as above
Summary of the method: as §1

Binder | SPOT peptide array binding signal intensity
B1 | 414

biological target: ScHof1; assay: as above
Summary of the method: as §1

Binder | SPOT peptide array binding signal intensity
B1 | 88.2

biological target: ScHse1; assay: as above
Summary of the method: as §1

Binder | SPOT peptide array binding signal intensity
B1 | 130

biological target: ScLsb1; assay: as above
Summary of the method: as §1

Binder | SPOT peptide array binding signal intensity
B1 | 11

biological target: ScLsb2; assay: as above
Summary of the method: as §1

Binder | SPOT peptide array binding signal intensity
B1 | ≤ 0

biological target: ScLsb3; assay: as above
Summary of the method: as §1

Binder | SPOT peptide array binding signal intensity
B1 | 184

biological target: ScLsb4; assay: as above
Summary of the method: as §1

Binder | SPOT peptide array binding signal intensity
B1 | 140

biological target: ScMyo3; assay: as above
Summary of the method: as §1

Binder | SPOT peptide array binding signal intensity
B1 | 28.5

biological target: ScMyo5; assay: as above
Summary of the method: as §1

Binder | SPOT peptide array binding signal intensity
B1 | 10.5

biological target: ScNbp2; assay: as above
Summary of the method: as §1

Binder | SPOT peptide array binding signal intensity
B1 | 252

biological target: ScPex13; assay: as above
Summary of the method: as §1

Binder | SPOT peptide array binding signal intensity
B1 | 221

biological target: ScRvs167; assay: as above
Summary of the method: as §1

Binder | SPOT peptide array binding signal intensity
B1 | 11.3

biological target: ScSho1; assay: as above
Summary of the method: as §1

Binder | SPOT peptide array binding signal intensity
B1 | 528

biological target: ScSla1-D1-D2; assay: as above
Summary of the method: as §1

Binder | SPOT peptide array binding signal intensity
B1 | 60

biological target: ScSla1-D3; assay: as above
Summary of the method: as §1

Binder | SPOT peptide array binding signal intensity
B1 | 290

biological target: SpAbp1-D1; assay: as above
Summary of the method: as §1

Binder | SPOT peptide array binding signal intensity
B1 | ≤ 0

biological target: SpBbc1; assay: as above
Summary of the method: as §1

Binder | SPOT peptide array binding signal intensity
B1 | ≤ 0

biological target: SpBzz1-D1; assay: as above
Summary of the method: as §1

Binder | SPOT peptide array binding signal intensity
B1 | 205
